± gives the standard deviation.
Assays:
Settings in all cases: modulator concentration 10 µM
[1] = test system: RAW-Dual (murine macrophage reporter line); experiment: NF-kB reporter (SEAP) activity fold change vs agonist alone; higher = enhanced NF-kB activity
Outline: (§1)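 RAW-Dual murine macrophage reporter cells were seeded at 50 000 per well in 384-well plates and pre-incubated 1 hour at 37 °C with compound pin-transferred to 10 μM final. After 1 hour, a PRR agonist was added and cells incubated overnight. Supernatant NF-κB (SEAP, QUANTI-Blue, 620 nm absorbance) and IRF (Lucia luciferase, QUANTI-Luc, luminescence) signals were divided by the mean agonist-only control on the same plate to give fold change. Two replicate plates were averaged, with errors by propagation.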

[2] = test system: RAW-Dual (murine macrophage reporter line); experiment: IRF reporter (Lucia luciferase) activity fold change vs agonist alone; higher = enhanced IRF activity
Outline: as §1

[3] = test system: RAW-Dual (murine macrophage reporter line); experiment: viability score (confluency relative to resting cells, overnight) (fraction); higher = more viable, active = viable (0.7 or more)
Outline: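 Two confluency masks, generated with IncuCyte software over all imaged wells, were applied to IncuCyte images of RAW-Dual macrophages. The cells, in 384-well plates, had been exposed overnight to 10 μM final compound. The viability score is confluency as a fraction of resting cells, and a compound met the cutoff only with both masks above 70% of resting cells.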

[4] = agonist: CpG ODN 1826 0.5 ug/mL

| Compound | NF-kB reporter [1, 4] | NF-kB reporter ([1]; agonist: LPS 0.1 ug/mL) | NF-kB reporter ([1]; agonist: MPLA […]) | IRF reporter ([2]; agonist: 3'3'-cGAMP 10 ug/mL) | IRF reporter ([2]; agonist: LPS 0.1 ug/mL) | IRF reporter ([2]; agonist: MPLA […]) | viability score [3] |
| --- | --- | --- | --- | --- | --- | --- | --- |
| COc1ccc2nc(NCCCn3ccnc3)sc2c1 | 0.921 ± 0.07 | 1.02 ± 0.11 | 1.04 ± 0.1 | 0.836 ± 0.034 | 1.15 ± 0.14 | 1.25 ± 0.2 | 0.985 (active) |
| COc1ccccc1N1CCN(c2ncnc3c2cnn3-c2cc(C)cc(C)c2)CC1 | 1.2 ± 0.067 | 1.16 ± 0.1 | 1.19 ± 0.042 | 1.01 ± 0.049 | 1.05 ± 0.098 | 1.08 ± 0.16 | 0.997 (active) |
| COc1ccc(-c2cc(=O)c3c(O)cc(O)cc3o2)cc1O | 1.38 ± 0.11 | 1.15 ± 0.056 | 1.3 ± 0.04 | 0.641 ± 0.036 | 0.426 ± 0.076 | 0.356 ± 0.063 | 0.985 (active) |
| COc1ccc(C2N3CC4(C)CN2CC(C)(C3)C4=O)cc1 (centres undefined) | 1.03 ± 0.17 | 0.973 ± 0.093 | 0.947 ± 0.082 | 1.03 ± 0.027 | 1.32 ± 0.2 | 1.27 ± 0.15 | 1 (active) |
| C[C@@H]1CCN(C(=O)CC#N)C[C@@H]1N(C)c1ncnc2[nH]ccc12 | 1.14 ± 0.15 | 0.694 ± 0.24 | 0.824 ± 0.064 | 0.337 ± 0.022 | 0.473 ± 0.098 | 0.654 ± 0.082 | 0.992 (active) |
| O=S(=O)(NCCn1ccn2nccc12)c1ccccc1Br | 0.86 ± 0.053 | 0.904 ± 0.091 | 1.02 ± 0.065 | 0.989 ± 0.049 | 1.14 ± 0.18 | 1.23 ± 0.34 | 0.983 (active) |
| Cc1cc(C(=O)O)n[nH]1 | 1.01 ± 0.077 | 0.891 ± 0.15 | 1.03 ± 0.12 | 1.06 ± 0.038 | 1.24 ± 0.14 | 1.34 ± 0.2 | 1.02 (active) |
| COC(=O)C(NC(=O)C(C)(C)C)C12CC3CC(CC(C3)C1)C2 (centres undefined) | 0.96 ± 0.075 | 0.892 ± 0.067 | 0.934 ± 0.094 | 1.06 ± 0.058 | 1.38 ± 0.23 | 1.49 ± 0.3 | 1.02 (active) |
| O=c1c(O)c(-c2ccccc2)oc2cc(O)ccc12 | 1.21 ± 0.34 | 1.37 ± 0.084 | 1.43 ± 0.15 | 0.764 ± 0.026 | 0.947 ± 0.12 | 0.789 ± 0.077 | 1 (active) |
| CC(C)(C)C1(O)CC(C(F)(F)F)=NN1C(=O)c1ccc([N+](=O)[O-])cc1 (centres undefined) | 0.644 ± 0.056 | 0.79 ± 0.095 | 1.01 ± 0.035 | 1.38 ± 0.13 | 1.13 ± 0.14 | 1.66 ± 0.33 | 0.941 (active) |
| COc1ccc(CCC(=O)NCc2nc(N(C)C)nc(N3CCCCC3)n2)cc1 | 0.8 ± 0.074 | 1.11 ± 0.11 | 0.881 ± 0.033 | 0.801 ± 0.029 | 1.01 ± 0.078 | 0.661 ± 0.12 | 1 (active) |
| CCOC(=O)C1=C(C)OC(N)=C(C#N)C1c1ccc(O)c(OCC)c1 (centres undefined) | 1.19 ± 0.075 | 1.04 ± 0.064 | 1.07 ± 0.099 | 0.939 ± 0.038 | 1.31 ± 0.12 | 1.16 ± 0.11 | 1.01 (active) |
| O=S(=O)(c1ccc(-n2cccn2)cc1)N1CC(n2cc(C3CC3)nn2)C1 | 1.01 ± 0.068 | 1.11 ± 0.1 | 0.939 ± 0.066 | 0.966 ± 0.076 | 1.21 ± 0.077 | 0.999 ± 0.085 | 0.993 (active) |
| NC(=O)c1ccccc1O | 1.18 ± 0.28 | 1.01 ± 0.051 | 0.978 ± 0.085 | 0.945 ± 0.032 | 1.23 ± 0.14 | 1.19 ± 0.16 | 0.993 (active) |
| COC(=O)C1=C(C)NC(C)=C(C(=O)OC(C)C)C1c1cccc2nonc12 (centres undefined) | 0.79 ± 0.062 | 0.942 ± 0.073 | 1.11 ± 0.096 | 0.645 ± 0.04 | 1.08 ± 0.07 | 0.967 ± 0.14 | 1 (active) |
| CCOC(=O)c1c(N2C(=O)C3C4C=CC(O4)C3C2=O)sc2c1CCCC2 (centres undefined) | 0.87 ± 0.067 | 0.792 ± 0.11 | 0.77 ± 0.092 | 0.775 ± 0.038 | 0.962 ± 0.12 | 0.967 ± 0.18 | 0.934 (active) |
| Cc1cc(C(=O)Nc2ccc(-n3nnn(C)c3=O)cc2)c(C)o1 | 1.01 ± 0.077 | 1.05 ± 0.083 | 0.809 ± 0.041 | 0.985 ± 0.064 | 1.25 ± 0.076 | 1.28 ± 0.17 | 1.01 (active) |
| O=c1c(CN2CCC(O)(c3ccc(Br)cc3)CC2)coc2ccccc12 | 0.712 ± 0.056 | 0.953 ± 0.059 | 1.07 ± 0.066 | 0.676 ± 0.032 | 1.07 ± 0.14 | 0.85 ± 0.12 | 1.01 (active) |
| CC(C)Cn1c(=O)n(C)c(=O)c2[nH]cnc21 | 1.41 ± 0.11 | 1.01 ± 0.055 | 1.08 ± 0.026 | 0.849 ± 0.049 | 0.88 ± 0.12 | 0.884 ± 0.21 | 0.983 (active) |
| Nc1ncnc2c1ncn2C1OC(CO)C(O)C1O (centres undefined) | 0.951 ± 0.078 | 0.93 ± 0.079 | 1.29 ± 0.13 | 1.15 ± 0.043 | 1.2 ± 0.22 | 1.23 ± 0.27 | 1.04 (active) |
| CNC(=O)c1ccc2cc(C3(O)CCn4cncc43)ccc2c1 (centres undefined) | 0.99 ± 0.15 | 0.866 ± 0.28 | 0.937 ± 0.052 | 0.932 ± 0.04 | 0.964 ± 0.22 | 0.945 ± 0.17 | 0.995 (active) |
| Oc1ccc(Nc2nc(Nc3ccc(O)cc3)nc(N3CCOCC3)n2)cc1 | 0.559 ± 0.13 | 2.28 ± 0.18 | 4.45 ± 0.34 | 0.383 ± 0.016 | 2.4 ± 0.25 | 4.43 ± 1.1 | 0.757 (active) |
| CC(N)C12CC3CC(CC(C3)C1)C2 (centres undefined) | 0.979 ± 0.045 | 0.933 ± 0.14 | 1.06 ± 0.058 | 1.02 ± 0.056 | 1.12 ± 0.2 | 1.24 ± 0.37 | 1.01 (active) |
| Cc1ccc(C2(c3ccc(C)cc3)CC2C(=O)Nc2ccncc2)cc1 (centres undefined) | 0.811 ± 0.095 | 0.865 ± 0.076 | 0.908 ± 0.033 | 0.764 ± 0.045 | 1.04 ± 0.09 | 1.02 ± 0.074 | 1 (active) |
| NC(N)=NN=Cc1ccc(OS(=O)(=O)c2ccccc2)cc1 | 0.0965 ± 0.0075 | 0.954 ± 0.048 | 1.18 ± 0.14 | 0.929 ± 0.044 | 0.93 ± 0.058 | 1.04 ± 0.13 | 0.433 (inactive) |
| CN(C)CCCOc1nn(Cc2ccccc2)c2ccccc12.Cl | 0.704 ± 0.032 | 0.913 ± 0.073 | 0.803 ± 0.045 | 0.892 ± 0.043 | 1.14 ± 0.27 | 1.22 ± 0.43 | 1 (active) |
| Cl.O=C1CN2Cc3c(ccc(Cl)c3Cl)NC2=N1 | 0.954 ± 0.13 | 0.963 ± 0.17 | 0.96 ± 0.077 | 0.959 ± 0.051 | 1.24 ± 0.29 | 0.993 ± 0.2 | 1.01 (active) |

From the supplement of paper PMC10646978
